PubChem BioAssay (EPA / NIEHS)
The source made the active and inactive calls. The calls were made as follows: active = hit-call score of the fitted dose curve at least 0.9, where 1 is the maximum; inactive = score below 0.9.

How the values were obtained:
Conditions in all cases: mRNA level, 48 h; actives raise or lower the signal
[1] = read-out: Cytochrome P450 7A1 (Homo sapiens) (UniProt P22680); assay: LTEA_HepaRG_CYP7A1: Life Technologies and Expression Analysis (LTEA) Assay for Cytochrome P450 7A1 (CYP7A1) using HepaRG (AID 2283496)
Method in brief: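 Gene expression endpoint in human HepaRG liver cells treated for 48 h with test chemicals (up to 100 uM, 0.5% DMSO). Values come from bidirectional concentration-response fitting versus DMSO.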

[2] = read-out: Glutathione S-Transferase (GSTA2), GSTA2 (gene 2939); assay: LTEA_HepaRG_GSTA2: Life Technologies and Expression Analysis (LTEA) Assay for Glutathione S-Transferase (GSTA2) using HepaRG (AID 2283497)
Method in brief: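 Differentiated human HepaRG cells were exposed in duplicate for 48 h in serum-free induction medium, 8 points from 100 uM top in half-log steps, 0.5% DMSO. GSTA2 mRNA was measured by TaqMan qRT-PCR, normalized to ACTB, GAPDH and POLR2A; bidirectional fit versus DMSO.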

[3] = read-out: Glutamate-cysteine ligase catalytic (GCLC), GCLC (gene 2729); assay: LTEA_HepaRG_GCLC: Life Technologies and Expression Analysis (LTEA) Assay for Glutamate-cysteine ligase catalytic (GCLC) using HepaRG (AID 2283498)
Method in brief: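 Differentiated HepaRG cells exposed 48 h in serum-free induction medium, eight-point half-log series topping at 100 uM in 0.5% DMSO, duplicates. GCLC mRNA by qRT-PCR normalized to ACTB, GAPDH and POLR2A, fitted bidirectionally versus DMSO.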

[4] = read-out: growth arrest and DNA damage 45 (GADD45G), GADD45G (gene 10912); assay: LTEA_HepaRG_GADD45G: Life Technologies and Expression Analysis (LTEA) Assay for growth arrest and DNA damage 45 (GADD45G) using HepaRG (AID 2283499)
Method in brief: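 GADD45G transcript level by qRT-PCR (housekeeping-normalized: ACTB, GAPDH, POLR2A) after 48 h chemical treatment of a single HepaRG lot in serum-free induction medium; eight-point half-log series up to 100 uM in 0.5% DMSO, duplicates, up- or down-regulation scored.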

[5] = read-out: Glutathione S-transferase M3 (GSTM3), GSTM3 (gene 2947); assay: LTEA_HepaRG_GSTM3: Life Technologies and Expression Analysis (LTEA) Assay for Glutathione S-transferase M3 (GSTM3) using HepaRG (AID 2283501)
Method in brief: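 GSTM3 transcript levels came from Fluidigm TaqMan qRT-PCR normalized to three housekeeping genes, fitted in both directions against DMSO. HepaRG cultures received chemicals for 48 h in serum-free induction medium (0.5% DMSO), 8 half-log concentrations up to 100 uM, duplicate.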

[6] = read-out: Heat shock 70 kDa protein 1 (HSPA1A), gene 3303; assay: LTEA_HepaRG_HSPA1A: Life Technologies and Expression Analysis (LTEA) Assay for Heat shock 70 kDa protein 1 (HSPA1A) using HepaRG (AID 2283502)
Method in brief: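 HSPA1A induction in human HepaRG liver cells is measured after 48 h of chemical treatment (100 uM maximum, 0.5% DMSO vehicle). Expression comes from qRT-PCR normalized to endogenous controls.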

[7] = read-out: Hypoxia-inducible factor 1-alpha (Homo sapiens) (UniProt Q16665); assay: LTEA_HepaRG_HIF1A: Life Technologies and Expression Analysis (LTEA) Assay for Hypoxia-inducible factor 1 (HIF1A) Trancription factor using HepaRG (AID 2283503)
Method in brief: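 HepaRG, 48 h exposure, 8-pt half-log series from 100 uM, 0.5% DMSO vehicle, duplicates. Readout: HIF1A transcript by qRT-PCR (Fluidigm array), housekeeping-normalised. Bidirectional curve fit vs DMSO baseline.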

[8] = read-out: 3-Hydroxy-3-Methylglutaryl-CoA Synthase 2 (HMGCS2), HMGCS2 (gene 3158); assay: LTEA_HepaRG_HMGCS2: Life Technologies and Expression Analysis (LTEA) Assay for 3-Hydroxy-3-Methylglutaryl-CoA Synthase 2 (HMGCS2) using HepaRG (AID 2283504)
Method in brief: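 Readout is HMGCS2 transcript by qRT-PCR, housekeeping-normalised (ACTB/GAPDH/POLR2A) and fitted bidirectionally against 0.5% DMSO. Differentiated HepaRG cells received chemicals 48 h, duplicate wells, eight half-log concentrations topping at 100 uM.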

HGF (gene 3082) = assay: LTEA_HepaRG_HGF: Life Technologies and Expression Analysis (LTEA) Assay for Hepatocyte Growth Facto (HGF) using HepaRG (AID 2283505)
Method in brief: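 HGF transcript was quantified by TaqMan qRT-PCR against three housekeeping genes after 48 h treatment of HepaRG cells. Exposure ran in duplicate over eight half-log steps topping at 100 uM in 0.5% DMSO vehicle.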

[9] = read-out: Insulin Like Growth Factor 1 (IGF1), IGF1 (gene 3479); assay: LTEA_HepaRG_IGF1: Life Technologies and Expression Analysis (LTEA) Assay for Insulin Like Growth Factor 1 (IGF1) using HepaRG (AID 2283506)
Method in brief: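 Using human HepaRG liver cells, IGF1 transcript induction or suppression is measured 48 h after dosing across eight concentrations capped at 100 uM. Values derive from bidirectional concentration-response fitting with DMSO as baseline.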

[10] = read-out: Intercellular Adhesion Molecule 1 (ICAM1), ICAM1 (gene 3383); assay: LTEA_HepaRG_ICAM1: Life Technologies and Expression Analysis (LTEA) Assay for Intercellular Adhesion Molecule 1 (ICAM1) using HepaRG (AID 2283507)
Method in brief: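 ICAM1 transcript levels measured by qRT-PCR, normalized to three housekeeping genes (ACTB, GAPDH, POLR2A), after 48 h chemical exposure of HepaRG cells. Duplicate eight-point half-log series from 100 uM in 0.5% DMSO; gain or loss fitted against vehicle.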

[11] = read-out: Insulin-like growth factor-binding protein 1 (IGFBP1), IGFBP1 (gene 3484); assay: LTEA_HepaRG_IGFBP1: Life Technologies and Expression Analysis (LTEA) Assay for Insulin-like growth factor-binding protein 1 (IGFBP1) using HepaRG (AID 2283508)
Method in brief: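 Read-out is qRT-PCR transcript level normalized to three housekeeping genes, fitted in both directions against 0.5% DMSO. Differentiated HepaRG cells received eight half-log concentrations (top 100 uM) in duplicate for 48 h in serum-free induction medium.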

[12] = read-out: Interleukin 6 (IL6), IL6 (gene 3569); assay: LTEA_HepaRG_IL6: Life Technologies and Expression Analysis (LTEA) Assay for Interleukin 6 (IL6) using HepaRG (AID 2283509)
Method in brief: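 HepaRG cells exposed in duplicate for 48 h to eight half-log concentrations, top 100 uM, in 0.5% DMSO serum-free induction medium. mRNA measured by qRT-PCR, normalized to ACTB, GAPDH and POLR2A. Bidirectional fit versus DMSO.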

[13] = read-out: Potassium channel subfamily K member 1 (KCNK1), KCNK1 (gene 3775); assay: LTEA_HepaRG_KCNK1: Life Technologies and Expression Analysis (LTEA) Assay for Potassium channel subfamily K member 1 (KCNK1) using HepaRG (AID 2283511)
Method in brief: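 Differentiated HepaRG cells, 48 h exposure in serum-free induction medium with 0.5% DMSO; 8 concentrations, half-log from 100 uM, duplicate. KCNK1 mRNA by qRT-PCR, normalized to ACTB, GAPDH, POLR2A; bidirectional fit vs DMSO.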

[14] = read-out: Lipase C (LIPC), LIPC (gene 3990); assay: LTEA_HepaRG_LIPC: Life Technologies and Expression Analysis (LTEA) Assay for Lipase C (LIPC) using HepaRG (AID 2283514)
Method in brief: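 HepaRG cells, 48 h after plating, treated in duplicate for 48 h in serum-free induction medium over 8 half-log concentrations from 100 uM, 0.5% DMSO. LIPC mRNA by TaqMan qRT-PCR normalized to ACTB/GAPDH/POLR2A; bidirectional fit versus DMSO.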

[15] = read-out: Interleukin 6 Receptor (IL6R), IL6R (gene 3570); assay: LTEA_HepaRG_IL6R: Life Technologies and Expression Analysis (LTEA) Assay for Interleukin 6 Receptor (IL6R) using HepaRG (AID 2283510)
Method in brief: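 Concentration-response in human liver HepaRG cells: eight concentrations from 100 uM downward by half-logs, 48 h exposure, 0.5% DMSO vehicle. IL6R mRNA change measured by qRT-PCR and fitted in both directions relative to vehicle.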

[16] = read-out: Keratin 19 (KRT19), KRT19 (gene 3880); assay: LTEA_HepaRG_KRT19: Life Technologies and Expression Analysis (LTEA) Assay for Keratin 19 (KRT19) using HepaRG (AID 2283512)
Method in brief: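 KRT19 transcript measured by TaqMan qRT-PCR, referenced to three housekeeping genes, after HepaRG cells received test chemicals for 48 h. Eight half-log concentrations, top 100 uM, 0.5% DMSO vehicle; increases and decreases both fitted.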

[17] = read-out: Lipoprotein lipase (LPL), LPL (gene 4023); assay: LTEA_HepaRG_LPL: Life Technologies and Expression Analysis (LTEA) Assay for Lipoprotein lipase (LPL) using HepaRG (AID 2283515)
Method in brief: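 Differentiated HepaRG cells, plated 48 h, then exposed 48 h in serum-free induction medium to 8 concentrations (top 100 uM, half-log steps) in 0.5% DMSO, duplicate. LPL mRNA measured by qRT-PCR, normalized to ACTB, GAPDH and POLR2A.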

[18] = read-out: JUN Transcription Factor, JUN (gene 3725); assay: LTEA_HepaRG_JUN: Life Technologies and Expression Analysis (LTEA) Assay for JUN Transcription Factor using HepaRG (AID 2283513)
Method in brief: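 Human HepaRG liver cells receive test chemicals in 0.5% DMSO for 48 h across an eight-point range topping at 100 uM. Expression changes in JUN are scored in both directions against the DMSO vehicle.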

Chain of Hypoxia-inducible factor 1-alpha (Homo sapiens) (Q16665 whole entry, looked up): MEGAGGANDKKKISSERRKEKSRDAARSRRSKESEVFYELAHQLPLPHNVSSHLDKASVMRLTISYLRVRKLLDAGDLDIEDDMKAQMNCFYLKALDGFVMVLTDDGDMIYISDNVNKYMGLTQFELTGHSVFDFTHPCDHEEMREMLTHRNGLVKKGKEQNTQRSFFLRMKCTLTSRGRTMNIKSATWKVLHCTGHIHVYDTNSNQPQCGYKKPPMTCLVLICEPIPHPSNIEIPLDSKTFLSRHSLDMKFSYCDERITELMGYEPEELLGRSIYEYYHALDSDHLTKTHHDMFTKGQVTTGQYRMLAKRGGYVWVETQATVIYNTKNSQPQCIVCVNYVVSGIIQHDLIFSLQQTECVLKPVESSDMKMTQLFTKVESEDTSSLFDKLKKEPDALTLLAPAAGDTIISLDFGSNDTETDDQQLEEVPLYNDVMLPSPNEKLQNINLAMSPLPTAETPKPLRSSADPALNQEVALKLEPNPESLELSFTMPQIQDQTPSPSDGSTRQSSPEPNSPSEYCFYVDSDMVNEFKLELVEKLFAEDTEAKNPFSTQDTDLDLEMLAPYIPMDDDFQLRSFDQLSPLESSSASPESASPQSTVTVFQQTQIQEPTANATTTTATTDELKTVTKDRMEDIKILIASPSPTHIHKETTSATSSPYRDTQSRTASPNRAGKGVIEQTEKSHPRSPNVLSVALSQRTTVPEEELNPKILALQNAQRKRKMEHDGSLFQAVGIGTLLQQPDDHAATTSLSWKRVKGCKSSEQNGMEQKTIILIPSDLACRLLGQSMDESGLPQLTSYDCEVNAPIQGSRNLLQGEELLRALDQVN

C#CC(C)(C)NC(=O)c1cc(Cl)cc(Cl)c1
outcome [1]: inactive | outcome [2]: inactive | outcome [3]: inactive | outcome [4]: inactive | outcome [5]: inactive | outcome [6]: inactive | outcome [7]: inactive | outcome [8]: inactive | outcome (HGF (gene 3082)): inactive | AC50 [9]: 14.8 µM (active) | outcome [10]: inactive | outcome [11]: inactive | outcome [12]: inactive | outcome [13]: inactive | outcome [14]: inactive

FC(F)C(F)(F)OCC(Cn1cncn1)c1ccc(Cl)cc1Cl (configuration not stated)
AC50 [1]: 44.6 µM (active) | AC50 [2]: 38.7 µM (active) | outcome [3]: inactive | AC50 [4]: 11.1 µM (active) | AC50 [5]: 73.6 µM (active) | AC50 [6]: 83.4 µM (active) | AC50 [7]: 76.4 µM (active) | AC50 (HGF (gene 3082)): 87.2 µM (active) | AC50 [9]: 33.4 µM (active) | AC50 [10]: 31.9 µM (active) | AC50 [11]: 31.4 µM (active) | AC50 [12]: 78.5 µM (active) | outcome [15]: inactive | AC50 [13]: 66.8 µM (active) | AC50 [14]: 49.8 µM (active)

CCCCN(CC)c1c([N+](=O)[O-])cc(C(F)(F)F)cc1[N+](=O)[O-]
outcome [1]: inactive | outcome [2]: inactive | outcome [3]: inactive | outcome [4]: inactive | outcome [5]: inactive | outcome [6]: inactive | outcome [7]: inactive | outcome (HGF (gene 3082)): inactive | outcome [9]: inactive | outcome [10]: inactive | outcome [11]: inactive | outcome [12]: inactive | outcome [15]: inactive | outcome [13]: inactive | outcome [16]: inactive | outcome [14]: inactive | outcome [17]: inactive

N#CSCSC#N
AC50 [1]: 50 µM (active) | AC50 [2]: 76.2 µM (active) | outcome [3]: inactive | outcome [4]: inactive | outcome [5]: inactive | outcome [6]: inactive | outcome [7]: inactive | outcome (HGF (gene 3082)): inactive | outcome [9]: inactive | outcome [10]: inactive | outcome [11]: inactive | outcome [12]: inactive | AC50 [15]: 68.4 µM (active) | outcome [13]: inactive | AC50 [16]: 90.1 µM (active) | AC50 [14]: 93.7 µM (active) | AC50 [17]: 78.1 µM (active)

COP(=O)(OC)SCn1c(=O)oc2cc(Cl)cnc21
outcome [1]: inactive | AC50 [2]: 65 µM (active) | outcome [3]: inactive | outcome [4]: inactive | outcome [5]: inactive | outcome [6]: inactive | outcome [7]: inactive | AC50 (HGF (gene 3082)): 65.9 µM (active) | outcome [9]: inactive | outcome [10]: inactive | outcome [11]: inactive | outcome [12]: inactive | outcome [15]: inactive | outcome [13]: inactive | outcome [18]: inactive | AC50 [14]: 79.1 µM (active)

CC(C)N(C(=O)SCC(Cl)=C(Cl)Cl)C(C)C
outcome [1]: inactive | outcome [2]: inactive | outcome [3]: inactive | outcome [4]: inactive | outcome [5]: inactive | outcome [6]: inactive | outcome [7]: inactive | outcome [8]: inactive | outcome (HGF (gene 3082)): inactive | outcome [9]: inactive | outcome [10]: inactive | outcome [11]: inactive | outcome [12]: inactive | outcome [15]: inactive | outcome [13]: inactive | outcome [16]: inactive | outcome [14]: inactive
